DT40 TDP1 no CPT: qHTS for Inhibitors of human tyrosyl-DNA phosphodiesterase 1 (TDP1): qHTS in cells in absence of CPT; DT40 Tdp1-/- hTDP1 cells, no CPT, ATP luminescence, 48 h; Potency, µM (doses to about 46.2 µM), for inactives: at the top dose activity change, negative = growth inhibition, actives largely listed as inhibitors; 15% of 420,000 active; further: nearly all actives have a fitted effect of over 55% in size
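Chicken DT40 Tdp1-/- cells stably complemented with human TDP1 were seeded at 400 cells/well with DMSO in place of 20 nM camptothecin. After compound pinning, cells grew at least 48 hr at 37 °C; viability read by CellTiter-Glo luminescence.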
TDP1 inh: inhibitors of human tyrosyl-DNA phosphodiesterase TDP1 | Q9NUW8 | recombinant TDP1, AlphaScreen DNA substrate cleavage | Potency, µM (doses to about 130 µM), for the others: top-dose activity change, negative = inhibition, hits mostly inhibitors | 0.28% of 350,000 active; further: nearly all actives have a fitted effect of over 40% in size
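Here, a 5' biotin and 3' phosphotyrosine-FITC DNA oligonucleotide reports Tdp1 activity: intact substrate bridges AlphaScreen beads, while cleavage leaves a 3' phosphate and drops signal. All incubations at room temperature.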
RORgamma inh: blocks mouse ROR gamma transcriptional activity; P51450; Drosophila S2 Gal4-RORgamma UAS-luciferase reporter, 20 h; Potency, µM (highest dose often 53.6 µM), without a hit: at the highest dose activity change, negative = inhibition, actives largely listed as inhibitors; 5.4% of 310,000 active; AID 2551; further: nearly all actives have a fitted effect of over 60% in size
Target sequence (P51450 whole entry, looked up, the tested form may be a part): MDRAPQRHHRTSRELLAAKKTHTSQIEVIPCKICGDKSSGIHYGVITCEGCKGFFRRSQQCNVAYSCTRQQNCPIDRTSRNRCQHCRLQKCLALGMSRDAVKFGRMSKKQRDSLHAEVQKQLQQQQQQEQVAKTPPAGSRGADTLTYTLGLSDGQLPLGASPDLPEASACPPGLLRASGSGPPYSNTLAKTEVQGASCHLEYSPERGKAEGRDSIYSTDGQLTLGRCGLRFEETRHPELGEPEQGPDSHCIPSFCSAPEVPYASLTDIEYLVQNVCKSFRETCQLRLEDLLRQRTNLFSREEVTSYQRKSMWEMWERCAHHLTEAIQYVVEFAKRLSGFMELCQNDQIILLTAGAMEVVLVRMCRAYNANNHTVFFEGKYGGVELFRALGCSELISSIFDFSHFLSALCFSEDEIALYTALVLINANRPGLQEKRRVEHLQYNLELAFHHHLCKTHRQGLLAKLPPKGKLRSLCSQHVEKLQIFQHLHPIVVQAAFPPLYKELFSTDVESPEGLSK
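Drosophila S2 cells stably expressing Gal4-DBD/mouse RORγ fusion under metallothionein promoter plus UAS-luciferase; compound 1 h, then 700 uM CuSO4 induction for 20 h at ambient temperature; inhibition read as reduced luminescence.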
Gal4-VP16 FLuc: inhibits Gal4-VP16 luciferase reporter, ROR gamma counter-screen | Drosophila S2 Gal4-VP16 UAS-luciferase, luminescence, 20 h | Potency, µM (titrated, usually from 53.6 µM), without a hit: at the highest dose activity, negative = inhibition, usual class: inhibitors | 3.5% of 310,000 active;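 further: Gal4-VP16 expression switched on by copper sulfate through the metallothionein promoter; nearly all actives have a fitted effect of over 50% in size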
DT40 TDP1 CPT: growth inhibition of DT40 Tdp1-/-;hTDP1 cells with camptothecin (screen for TDP1 inhibitors); chicken DT40 Tdp1-/-;hTDP1 cells + 20 nM CPT, ATP luminescence, 48 h; 12% of 420,000 active; Potency, µM (series often up to 46.2 µM), for the others: at the top dose activity change, negative = growth inhibition, hits mostly inhibitors; further: nearly all actives have a fitted effect of over 55% in size
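Cell growth measured by CellTiter-Glo luminescence after a minimum 48 h, 37 C compound exposure with 20 nM CPT in Tdp1-knockout DT40 cells stably expressing hTDP1, seeded 400/well; qHTS titration format.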
* marks the source's active call; other numbers are inactive results; ? = inconclusive; . = no result shown; [ ] = dose if it differs, or a comment. A selection: hits, their analogues and other compounds. The true share with any hit is near 19%. The call rests on the fitted dose curve; in most records, active means well fitted curve in the direction sought with a large enough effect; inconclusive means small, poorly fitted or top-dose-only effect, or another doubt; inactive means no such curve, though single readings can be large; an effect the other way counts as inactive or inconclusive. On the % scale 0 is the no-effect control and ±100 the full control effect; potency means the concentration at half of the fitted maximal effect.

SMILES	DT40 TDP1 no CPT	TDP1 inh	RORgamma inh	Gal4-VP16 FLuc	DT40 TDP1 CPT
CCCC(=O)Nc1c(C(=O)OCC)[nH]c2ccccc12	1.8µM*	-3%	?	-5%	-21%
CNc1snc(C)c1C(=O)OC(C)C(=O)NCc1ccccc1 (stereo not given)	?	13%	.	.	-33%
O=S(=O)(c1ccc2c(c1)OCCO2)N1CCC(n2nnc3cc(C(F)(F)F)ccc32)CC1	16µM*	5%	-5%[10 µM]	0%	?
CC1CCc2sc(C(=O)NC3CCN(Cc4ccccc4)CC3)cc2C1 (stereo not given)	13µM*	2%	.	.	21µM*
C/C(=N\Nc1nc(C)cc(-c2ccccc2)n1)c1ccc(O)cc1	4.6µM*	.	?	?	7.3µM*
O=C(NCC1CCCO1)c1cc(S(=O)(=O)N2CCOCC2)ccc1Cl (stereo not given)	-8%	4%	.	.	-8%
CCCN(C)C1CN(Cc2cn(CCCC(=O)OC)nn2)S(=O)(=O)C1 (stereo not given)	-10%	.	.	.	-12%
Cc1cccc(-n2c(C)cc(/C=N/O)c2C)c1	-2%	5%	-31%	1%	-5%
CCNC(=O)C1CCCN(Cc2ccc(OCc3ccccc3)cc2)CC1 (stereo not given)	7.3µM*	.	.	.	18µM*
O=C(O)c1cccc(NC(=S)NC(=O)c2cccc(OCc3ccccc3)c2)c1	9%	.	-6%	3%	-5%
Cc1ccc(NC(=O)CN(C)C(=O)COc2ccc(C(=O)c3ccc(F)cc3)cc2)cc1	21µM*	3%	?	?	-29%
CCN(CC(=O)Nc1ccc2c(c1)OCCO2)C(=O)c1cc(Cl)nc2ccccc12	-34%	2%	.	.	-5%
Cc1c(-c2ccc(Cl)cc2)c(=O)oc2ccc(OC(=O)N3CCOCC3)cc12	21µM*	5%	.	.	?
CC1=C(C(=O)N2CCOCC2)CC(CC(=O)NCCN2CCOCC2)C(=O)N1Cc1ccc(C(C)(C)C)cc1 (stereo not given)	-16%	.	.	.	4%
Cc1ccc2cc(CN(Cc3ccc4c(c3)OCO4)Cc3nnnn3Cc3ccco3)c(=O)[nH]c2c1C	23µM*	6%	-37%[0.365 µM]	.	?
CCOC(=O)c1c(C)[nH]c(NC(=O)Nc2c(C)n(C)n(-c3ccccc3)c2=O)c1C	-2%	7%	-7%	-5%	0%
CCn1c(=O)n(CC)c2cc(N3CCCC3)c(NC(=O)c3cc(Br)ccc3OC)cc21	?	10%	42%	?	?
Cc1c(Cl)cccc1NC(=O)c1cccnc1	-16%	1%	-30%	-5%	-13%
COc1ccccc1C(=O)N1CCN(Cc2ccc3c(c2)OCO3)CC1	-14%	8%	-13%	0%	-7%
Cc1ccc(C(O)(C(=O)NNc2ccccn2)c2ccc(C)cc2)cc1	-27%	4%	10µM*	?	2%
CCOCCn1c(SCc2ccccc2)nc2c1c(=O)[nH]c(=O)n2C	-18%	.	-6%	3%	-24%
COc1ccc(-c2noc(CCC(=O)N3CCN(c4cccc(Cl)c4)CC3)n2)cc1	23µM*	0%[56.1 µM]	.	.	?
CCOC(=O)N1CCN(c2nc3ccccc3n3cnnc23)CC1	?	.	-14%	-3%	-22%
CCOC(=O)c1c(C)oc2nc(C)nc(NCCc3ccc(C)cc3)c12	?	-1%	.	.	21µM*
CCn1c(=N)n(CC(=O)c2cccc([N+](=O)[O-])c2)c2ccccc21	21µM*	3%	-25%	-2%	?
SMILES	DT40 TDP1 no CPT	TDP1 inh	RORgamma inh	Gal4-VP16 FLuc	DT40 TDP1 CPT
CN(C)S(=O)(=O)c1ccc(C(=O)NCCSc2ccccc2)cc1	?	5%	-30%	-26%	-20%
COc1ccc(CN2CCN(C(C)C)C(CCO)C2)cc1Cn1cccn1 (stereo not given)	-1%	3%	-2%	-4%	14%
CCCCCCCCCn1c2c(c(=N)c3c1CCC3)CCC2	0.018µM*	4%	62%	?	0.058µM*
CN1/C(=C\C(=O)Nc2cccc(Cl)c2)C(C)(C)c2ccccc21	23µM*	3%	?	?	?
Cc1nc(-c2ccc(NC(=O)c3ccccc3)cc2)cs1	?	3%	-35%	5%	18µM*
CC(C)C(=O)N1CCC2(CC1)Oc1ccc(Cl)cc1C(=O)C21CC(c2ccc(Cl)cc2)=NO1 (stereo not given)	-19%	2%	2%	2%	?
Cc1cc(C)n(/N=C/c2ccc(O)cc2)c(=O)c1C#N	-18%	5%	21%	2%	-22%
Cc1ccc(C(=O)COC(=O)C(C)N2C(=O)C3C4C=CC(C4)C3C2=O)cc1C (stereo not given)	16%	2%	28%	2%	-6%
C[C@@H]1CN([C@@H](C)CO)C(=O)CCCn2nncc2CO[C@H]1CN(C)S(=O)(=O)c1ccc2c(c1)OCCCO2	-23%	.	.	.	6%
COc1ccc2c(c1)C(=O)/C(=C/C=C/c1ccccc1)CC2	-8%	7%[56.1 µM]	-14%	-14%	-24%
COC(=O)c1ccc(NCC(=O)Nc2cc(C)cc(C)c2)cc1	-26%	.	-3%	-13%	-22%
O=C(O)c1ccccc1C(=O)Nc1ccc(-n2ccc(C(F)(F)F)n2)cc1	-11%	1%	26%	-1%	0%
O=C(COc1ccccc1Cl)Nc1ccc(-c2nc3ccccc3s2)cc1	6.5µM*	1%[12.3 µM]	.	.	5.8µM*
COc1ccccc1NC(=O)Cn1ncc2c1-c1ccccc1OC2	?	7%	14%	-12%	15µM*
Cc1ccc(S(=O)(=O)N/N=C/c2ccc3nccnc3c2)cc1	?	.	32%	2%	?
COc1ccc(S(=O)(=O)NCc2cn3c(C)csc3n2)cc1F	-2%	1%	-10%	-14%	-1%
COc1ccc(OC)c(C2=NOC(C(=O)NCc3cccs3)C2)c1 (stereo not given)	7.3µM*	1%	20%	1%	?
CCOc1ccc(C(c2c(NC(=O)c3ccccc3)sc(C)c2C)N2CCN(CCO)CC2)cc1 (stereo not given)	18µM*	-3%	34%	?	21µM*
O=C(O)/C=C/c1cc(F)c(S(=O)(=O)N2CCN(S(=O)(=O)c3ccc4c(c3)OCCO4)CC2)cc1F	.	50µM*	.	.	.
COc1cccc(NC(=O)CCS(=O)(=O)c2ccc(Br)cc2)c1	-4%	.	23%	3%	-7%
Cc1nonc1-c1ccc2c(c1)OCO2	-1%	0%	11%	3%	2%
COc1ccc(/C=C/C(=O)c2ccc(C(=O)/C=C/c3ccc(OC)c(OC)c3)cc2)cc1OC	5.8µM*	.	?	?	7.3µM*
O=C(CN1C(=O)NC2(CCCC2)C1=O)Nc1ccccc1N1CCCCC1	-2%	1%	.	.	-22%
O=C(Nc1ccc2c(c1)nc1n2CCN(Cc2ccccc2)C1)NC1CCCCC1	21µM*	4%	?	16%	?
O=C(Nc1ccnn1C1CCN(Cc2ccccc2OCCO)CC1)c1cccc(F)c1	-5%	6%	-3%	5%	-16%
O=C(CN1C(=O)/C(=C\c2ccc(F)cc2)Oc2ccccc21)NCc1ccco1	-26%	4%	6%	-8%	-8%
